Active and inactive are the calls of the source.
Legend:
[1] = compounds binding Alexa647 anti-His antibody – biochemical, small-molecule microarray, 635 nm fluorescence, artefact control for SMM control protein annotation, primary screen (AID 1128); conditions: higher = more signal;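 also: score merges feature fluorescence with signal-to-noise for each printed compound spot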
[2] = test system: Human papillomavirus type 1a E7 protein (residues 1-88); test: HPV1a E7 small-molecule binders, primary screen, biochemical, small-molecule microarray, residues 1-88, 635 nm (AID 1129); conditions: small-molecule microarray binding, fluorescence 635 nm; higher = more signal
[3] = target: Focal adhesion kinase 1 (Homo sapiens) (UniProt Q05397); test: PTK2 protein binding on printed compound slides – biochemical, small-molecule microarray, 635/667 nm fluorescence, BSA, DTT, primary screen (AID 1130); conditions: 635 nm fluorescence, higher = more signal;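 also: composite of spot emission at 667 nm and signal to noise over triplicate slides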
[4] = test system: Fibrinogen (Alexa647-labelled); test: Alexa647-fibrinogen binding to printed small molecules – biochemical, small-molecule microarray, 635/667 nm fluorescence, artefact control for SMM control-protein annotation, profiling panel (AID 1131); conditions: fibrinogen-A647 binding fluorescence, higher = more signal;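 also: z-score merges 667 nm fluorescence with per-spot signal-to-noise over triplicate slides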
[5] = target: Follistatin (Homo sapiens) (UniProt P19883); test: FST protein binding to printed compounds – biochemical, small-molecule microarray, 635/667 nm fluorescence, primary screen (AID 1132); conditions: 635 nm fluorescence, higher = more signal
[6] = target: Fibroblast growth factor 2 (Homo sapiens) (UniProt P09038); test: basic fibroblast growth factor binding to printed compounds – biochemical, small-molecule microarray, 635/667 nm fluorescence, primary screen (AID 1133); conditions: FGF2, fluorescence 635/667, higher = more signal
[7] = JC-1 mitochondrial potential readout, lung cancer cells – cell-based, A549, JC-1 fluorescence, basal, 24 h, 100 nL, profiling panel (AID 1138); conditions: higher = more signal;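 also: A549 lung adenocarcinoma cells under basal conditions with no added stimulus; test concentration not given here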
Lefty1 = Lefty1 protein binding to printed compounds – biochemical, small-molecule microarray, 635/667 nm fluorescence, primary screen (AID 1139); conditions: fluorescence 635/667, higher = more signal
[8] = test system: wheat germ agglutinin (Triticum aestivum), Alexa647-labelled; test: Alexa647-WGA lectin binding to printed small molecules – biochemical, small-molecule microarray, 635/667 nm fluorescence, artefact control for SMM control-protein annotation, profiling panel (AID 1140); conditions: WGA-A647 binding, 635 nm fluorescence, higher = more signal;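 also: score merges 667 nm feature emission with signal to noise over triplicate slides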
[9] = target: Luciferin 4-monooxygenase (Photinus pyralis) (UniProt P08659); test: inhibition of purified Photinus pyralis luciferase – biochemical, luminescence, purified enzyme, 2006 set, primary screen (AID 1141); conditions: purified firefly luciferase, SteadyGlo luminescence, 30 min; higher = more signal, called active from +8 up or from −8 down;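 also: cell-free assay with purified firefly luciferase at 100 ng per well in PBS; test concentration not given here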
Chain of Luciferin 4-monooxygenase (Photinus pyralis) (P08659 whole entry, looked up): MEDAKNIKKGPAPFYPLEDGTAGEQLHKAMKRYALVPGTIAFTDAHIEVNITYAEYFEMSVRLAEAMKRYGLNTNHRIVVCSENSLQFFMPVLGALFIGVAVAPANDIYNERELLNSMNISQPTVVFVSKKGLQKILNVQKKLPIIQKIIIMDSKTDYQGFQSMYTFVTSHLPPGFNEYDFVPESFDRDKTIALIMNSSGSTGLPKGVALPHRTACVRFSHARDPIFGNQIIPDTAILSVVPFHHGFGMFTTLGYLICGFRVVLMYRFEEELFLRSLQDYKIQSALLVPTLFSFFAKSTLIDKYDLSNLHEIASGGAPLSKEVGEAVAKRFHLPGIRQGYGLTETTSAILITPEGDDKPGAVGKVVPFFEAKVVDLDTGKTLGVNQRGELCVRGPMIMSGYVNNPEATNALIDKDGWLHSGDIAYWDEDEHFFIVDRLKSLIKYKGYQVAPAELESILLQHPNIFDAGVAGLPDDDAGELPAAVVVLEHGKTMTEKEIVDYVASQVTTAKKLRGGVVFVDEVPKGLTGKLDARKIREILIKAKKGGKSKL

Chain of Fibroblast growth factor 2 (Homo sapiens) (P09038 whole entry, looked up): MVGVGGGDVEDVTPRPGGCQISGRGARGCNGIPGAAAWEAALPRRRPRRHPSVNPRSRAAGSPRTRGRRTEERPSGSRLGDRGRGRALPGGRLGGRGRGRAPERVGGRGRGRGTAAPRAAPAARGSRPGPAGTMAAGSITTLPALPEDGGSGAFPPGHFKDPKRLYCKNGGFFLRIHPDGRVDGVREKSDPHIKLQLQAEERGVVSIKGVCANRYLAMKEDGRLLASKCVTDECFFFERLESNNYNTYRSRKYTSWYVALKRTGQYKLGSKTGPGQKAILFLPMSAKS
Chain of Follistatin (Homo sapiens) (P19883 whole entry, looked up): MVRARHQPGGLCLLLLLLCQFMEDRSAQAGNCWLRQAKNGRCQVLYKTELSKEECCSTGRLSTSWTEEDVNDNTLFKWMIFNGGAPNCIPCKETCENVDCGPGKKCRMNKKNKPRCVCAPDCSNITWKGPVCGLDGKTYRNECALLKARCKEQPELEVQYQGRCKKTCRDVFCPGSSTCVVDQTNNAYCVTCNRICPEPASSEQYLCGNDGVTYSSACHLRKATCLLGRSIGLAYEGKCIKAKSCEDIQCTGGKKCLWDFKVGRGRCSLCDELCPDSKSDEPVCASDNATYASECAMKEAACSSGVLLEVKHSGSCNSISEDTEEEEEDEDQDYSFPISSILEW
Chain of Focal adhesion kinase 1 (Homo sapiens) (Q05397 whole entry, looked up): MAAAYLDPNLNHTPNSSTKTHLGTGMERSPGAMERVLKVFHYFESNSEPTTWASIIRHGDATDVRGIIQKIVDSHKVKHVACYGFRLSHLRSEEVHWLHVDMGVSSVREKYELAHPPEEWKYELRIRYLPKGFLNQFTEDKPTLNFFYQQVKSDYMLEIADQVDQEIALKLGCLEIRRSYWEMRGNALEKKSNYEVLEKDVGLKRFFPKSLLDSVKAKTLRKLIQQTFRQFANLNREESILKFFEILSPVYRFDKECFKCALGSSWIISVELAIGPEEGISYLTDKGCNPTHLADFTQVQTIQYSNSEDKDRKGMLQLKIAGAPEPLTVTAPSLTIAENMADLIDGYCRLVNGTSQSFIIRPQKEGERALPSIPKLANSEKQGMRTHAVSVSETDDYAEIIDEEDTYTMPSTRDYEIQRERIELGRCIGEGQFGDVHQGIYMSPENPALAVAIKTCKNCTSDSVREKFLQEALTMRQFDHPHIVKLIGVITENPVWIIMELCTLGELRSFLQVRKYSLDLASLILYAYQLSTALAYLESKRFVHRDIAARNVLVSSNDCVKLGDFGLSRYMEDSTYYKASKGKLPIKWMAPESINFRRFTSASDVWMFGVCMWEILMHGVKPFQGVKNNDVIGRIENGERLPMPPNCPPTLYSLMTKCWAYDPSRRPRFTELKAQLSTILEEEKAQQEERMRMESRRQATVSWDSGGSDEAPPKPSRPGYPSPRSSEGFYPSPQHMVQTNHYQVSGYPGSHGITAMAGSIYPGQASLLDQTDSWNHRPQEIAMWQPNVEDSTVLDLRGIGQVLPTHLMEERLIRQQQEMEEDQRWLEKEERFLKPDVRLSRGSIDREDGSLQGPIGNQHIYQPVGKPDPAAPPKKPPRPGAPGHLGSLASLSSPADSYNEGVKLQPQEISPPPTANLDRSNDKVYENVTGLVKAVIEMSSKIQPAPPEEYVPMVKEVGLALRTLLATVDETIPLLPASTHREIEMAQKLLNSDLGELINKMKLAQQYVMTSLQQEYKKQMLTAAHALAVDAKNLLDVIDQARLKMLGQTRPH

Row | Structure (SMILES) | composite z-score [1] | composite z-score [2] | composite z-score [3] | composite z-score [4] | composite z-score [5] | composite z-score [6] | z-score [7] | composite z-score (Lefty1) | composite z-score [8] | z-score [9]
1 | COCCOC(=O)N1C(=O)[C@@]2(c3cc(C#CCCO)ccc31)[C@H](c1ccccc1OCCO)N1[C@H](c3ccccc3)[C@H](c3ccccc3)OC(=O)[C@H]1[C@@H]2C(=O)N1CCCCCCC1 | 1.35 | 1.17 | 0.624 | 0.857 | 1.39 | 1.58 | -0.383 | 1.65 | 1.14 | -0.0558 (inactive)
2 | CC(C)c1ccc(NN2C(C(O)Cc3ccccc3)C=CC3C(=O)N(c4ccccc4)C(=O)C32)cc1 (stereo not given) | 0.829 | 1.11 | 1.16 | 0.958 | 1.28 | -0.0551 | -1.24 | 0.441 | 0.797 | -0.959 (inactive)
3 | COc1cc(NN2C(C(O)c3cc(OC)c(OC)c(OC)c3)C=CC3C(=O)N(c4ccccc4)C(=O)C32)cc(OC)c1OC (stereo not given) | 1.41 | 1.27 | 0.6 | 1.04 | 1.28 | 1.56 | -0.609 | 0.133 | 0.848 | -0.771 (inactive)
4 | O=C1O[C@H](c2ccccc2)[C@H](c2ccccc2)N2[C@H]1[C@@H](C(=O)N1CCCCCCC1)[C@]1(C(=O)Nc3ccc(C#CC4(O)CCCCCC4)cc31)[C@H]2c1ccc(O)cc1 | 0.821 | 1.22 | 1.75 | 0.545 | 1.4 | 1.37 | 0.706 | 1.27 | 0.757 | -0.0026 (inactive)
5 | O=C1OCCC=C[C@H]2OC34C=CCN(c5ccc(Cl)cc5)C(=O)[C@H]3N(CCCCCCO)C(=O)[C@@H]4C12 (stereo not given in full) | -0.6 | -0.611 | -0.469 | -1.17 | -0.841 | -1.12 | 2.21 | -0.831 | -0.533 | -1.65 (inactive)
6 | O=C(CS)NCCCCCCNC(=O)[C@@H]1C[C@@H]2C(=O)NCC(=O)N2[C@@H]1c1ccc(O)cc1 | 2.52 | -0.41 | 0.0509 | -0.975 | 0.526 | 1.18 | 0.601 | -0.628 | -0.498 | -1.38 (inactive)
7 | C=C(/C(=C/C[C@@H](OC(C)=O)c1ccc(CO)o1)c1cc(C(=O)OC)ccc1OC)C(C)C | 1.54 | 0.659 | 0.571 | 0.0384 | 0.913 | 0.682 | -0.237 | 0.564 | 0.427 | -3.52 (inactive)
8 | CN(C)CCCCNC(=O)[C@H]1C[C@H]2C(=O)N[C@@H](CCCC[N+](C)(C)C)C(=O)N2[C@H]1c1ccc(O)cc1 | 1.12 | -0.454 | -0.294 | -1.24 | 0.525 | 0.0954 | -0.247 | 0.306 | 0.0976 | 0.0252 (inactive)
9 | C=CCC(OC(C)=O)[C@@H]1[C@@H](N(Cc2cccc3ccccc23)C(=O)Cc2ccc(F)cc2)c2cc(OCCCO)ccc2N1C(=O)c1ccc(-c2ccccc2)cc1 (stereo not given in full) | -0.517 | -0.0075 | 0.365 | 0.674 | -0.0679 | 0.292 | 0.577 | -0.62 | 0.507 | -0.403 (inactive)
10 | O=C1C2C=CC(C(O)c3ccco3)N(Nc3ccccc3)C2C(=O)N1c1ccccc1 (stereo not given) | -0.317 | 0.556 | -0.0201 | -1.58 | -0.118 | -1.21 | 1.9 | -0.907 | 0.46 | 1.06 (inactive)
11 | [N-]=[N+]=NC[C@H](Cc1ccccc1)NC(=O)c1ccccc1 | 0.568 | -0.165 | 0.161 | -0.0208 | -0.487 | -0.0599 | 1.21 | -0.156 | 0.736 | -0.53 (inactive)
12 | CN(C)CCCCCCNC(=O)[C@@H]1C[C@@H]2C(=O)N[C@@H](CCCCN)C(=O)N2[C@@H]1c1ccc(O)cc1 | 2.6 | 1.33 | 3.73 | 0.957 | 1.54 | 1.6 | -0.742 | 1.66 | 1.73 | 0.307 (inactive)
13 | CO[C@H]1O[C@H](CO)[C@@H](OC(=O)c2ccc(Br)cc2)[C@@H]2OC(=O)[C@H](Cc3ccccc3)C/C=C/C[C@@H](Cc3ccccc3)C(=O)O[C@@H]12 | 0.478 | 0.817 | 0.703 | 0.135 | 0.84 | 1.37 | 0.0305 | 0.416 | -0.0716 | 0.659 (inactive)
14 | COc1cc(NN2C(C(O)c3ccc(I)cc3)C=CC3C(=O)N(c4ccccc4)C(=O)C32)cc(OC)c1OC (stereo not given) | 2.4 | 1.24 | 0.522 | 0.993 | 1.2 | 0.562 | 0.235 | 0.52 | 1.39 | -0.285 (inactive)
15 | CC1CC/C=C\[C@H]2OC34C=CCN(CCN5CCOCC5)C(=O)[C@H]3N(C(C)CO)C(=O)[C@@H]4C2C(=O)O1 (stereo not given in full) | -0.172 | -1.04 | -0.421 | -1.99 | 0.446 | -0.439 | 0.224 | 0.582 | -0.928 | -1.39 (inactive)
16 | CCC(CC)C(O)C1C=CC2C(=O)N(c3ccccc3)C(=O)C2N1Nc1ccc([N+](=O)[O-])cc1 (stereo not given) | 0.838 | 1.23 | 1.19 | 0.895 | 0.081 | -0.348 | -1.38 | 0.138 | 1.11 | 1.14 (inactive)
17 | CC(C)[C@H]1NC(=O)[C@@]23C(=O)N[C@@H](Cc4ccccc4)C2[C@H](C)[C@@]2(C)O[C@H]2C3/C=C/CCC/C=C/CNC(=O)[C@H](Cc2ccccc2)NC1=O (stereo not given in full) | 0.123 | 0.369 | 0.205 | -0.684 | 0.283 | -0.0659 | -0.69 | 1.03 | -0.755 | -0.388 (inactive)

Source: PubChem BioAssay
